TEAD-YAP inh – TEAD-YAP interaction inhibition, primary screen, TEAD-YAP interaction inhibitor project, luminescence, HEK-TIYL cells; inhibition, % at 9.12 µM; 640,000 compounds, 1.4% hits; AID 1259422, 2018; TEAD-Gal4/YAP UAS-luciferase luminescence; in the data active = inhibition above about 32%;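 also: 0% = median of test compound wells and 100% = reference inhibitor wells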
MITF primary – MITF inhibitors, primary screen, biochemical, AlphaScreen, human | AlphaScreen MITF homodimerization, bead proximity signal | inhibition, % at 2.6 µM | 650,000 compounds, 0.91% hits; in the data active = inhibition above about 50%;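 also: 0% = vehicle wells with protein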
FBW7 act – FBW7 E3 ligase activators, primary screen, biochemical, AlphaScreen, human; AlphaScreen FBW7–phospho-cyclin E peptide binding, activator screen; AID 1259310, 2017; normalized activity (activation), % at 26.1 µM; 650,000 compounds, 0.13% hits; in the data active = normalized activity above about 1.9%;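 also: purified mutant Fbw7 with reduced substrate affinity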
GPR151 activ – activators of human GPR151, primary screen, cell-based, PathHunter beta-arrestin, luminescence; G-protein coupled receptor 151 (Homo sapiens), Q8TDV0; PathHunter beta-arrestin GPR151 cells; activation, % at 11.2 µM; 650,000 compounds, 1% hits; AID 1508602, 2020; in the data active = activation above about 4.9%;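 also: 0% = median of compound wells and 100% = cells with positive control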
Target sequence (Q8TDV0 whole entry, looked up): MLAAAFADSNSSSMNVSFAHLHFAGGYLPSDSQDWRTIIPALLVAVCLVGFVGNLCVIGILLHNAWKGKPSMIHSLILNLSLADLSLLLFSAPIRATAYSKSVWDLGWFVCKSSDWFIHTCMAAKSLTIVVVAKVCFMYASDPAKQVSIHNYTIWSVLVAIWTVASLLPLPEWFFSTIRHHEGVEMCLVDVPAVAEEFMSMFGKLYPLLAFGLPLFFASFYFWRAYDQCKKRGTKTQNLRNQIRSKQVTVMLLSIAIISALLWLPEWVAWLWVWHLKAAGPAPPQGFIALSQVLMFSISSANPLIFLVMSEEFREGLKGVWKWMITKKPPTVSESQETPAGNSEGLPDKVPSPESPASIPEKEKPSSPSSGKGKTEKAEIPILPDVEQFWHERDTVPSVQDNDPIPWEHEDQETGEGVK
GPR151 confirm – GPR151 activators, triplicate retest, confirmation, cell-based, PathHunter beta-arrestin, luminescence; 6,700 tested, under 10 active; shares compounds with GPR151 activ; AID 1508609, 2020; activation, % at 11.2 µM; GPR151 PathHunter beta-arrestin cells, 90 min; % of EA-reagent control over plate median;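 active = mean percent activation across replicates above the confirmation screen cutoff of 4.91%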
GPR119 counter – GPR119 activators in beta-arrestin cells, counter-screen for GPR151 activator project, cell-based, PathHunter beta-arrestin, luminescence, triplicate. shares compounds with GPR151 activ. 90 min; 0 = compound-well median, 100 = enzyme-acceptor control. activation, % at 11.2 µM. 6,700 compounds, 0.3% hits. AID 1508611, 2020;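 active = mean percent activation in the counterscreen above 29.09%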;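 also: counterscreen on off-target GPR119 to flag nonselective hits from the GPR151 activator screen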
The depositor's hits bear a star; x = no result shown. Only some compounds are listed: those with a hit (about 3.4% of all), similar ones and a draw of the others.

SMILES	TEAD-YAP inh	MITF primary	FBW7 act	GPR151 activ	GPR151 confirm	GPR119 counter
O=C(O)C(O)C(O)C(O)C(O)C(=O)O (stereo unspecified) (tested in a mixture with another compound)	x	-4	0	0	x	x
CC(=O)c1ccc(OCc2cc(C(=O)N(C)C(C)c3ccon3)no2)cc1 (stereo unspecified)	2	-19	0	-2	x	x
CC1(Cc2ccc(S(C)(=O)=O)cc2)C(=O)Nc2ccc(-c3cccnc3)cc21 (stereo unspecified)	19	45	1	0	x	x
CCCCOc1ccc(CSCCN=C(N)N)cc1	17	7	0	0	x	x
O=C(CCC1CCN(C(=O)C2=CCCCC2)CC1)Nc1ccccc1	1	-3	0	5.3*	0	-5
CC(C)C1Oc2ccccc2N(CC(=O)NCCCN2C(C)CCCC2C)C1=O (stereo unspecified)	12	18	0	5.0*	0	-3
COc1ccc(Cl)cc1NC(=O)c1cnn2c1NC(c1ccc(OC)c(OC)c1)CC2C(F)(F)F (stereo unspecified)	-18	3	0	8.6*	1	9
COc1ccc(CC(=O)Nc2c3c(nn2C(C)(C)C)CS(=O)C3)cc1OC (stereo unspecified)	-2	9	0	0	x	x
OC(COc1ccc2ccccc2c1Cl)Cn1ccnc1 (stereo unspecified)	-5	1	0	5.0*	0	6
O=C(Nc1cc(C(F)(F)F)ccc1Cl)c1cc([N+](=O)[O-])ccc1Cl	-3	-6	0	0	x	x
COc1cccc(CC2(CO)CCN(Cc3cccn3-c3ncccn3)CC2)c1	5	-9	0	12*	0	-2
Cc1ccccc1NCC(=O)N/N=C\c1cc(Br)cc(Cl)c1O	22	10	0	9.2*	-1	-8
O=C1NCCN(CC2CCCCC2)C1CC(=O)N1CCC(N2CCSCC2)CC1 (stereo unspecified)	-4	2	0	1	x	x
Cc1nc(N2CCCCC2)c2c(C)c(C(=O)N3CCN(c4ccccc4)CC3)sc2n1	12	3	0	5.3*	0	-1
CC(C)(C)CN1CCN(Cc2ccc3cccc(F)c3n2)CC1CCO (stereo unspecified)	-5	0	0	7.2*	1	3
CCNC(=O)C(Cc1ccc([N+](=O)[O-])cc1)NC(=O)OCc1ccccc1 (stereo unspecified)	-11	-2	0	5.6*	0	6
O=C(Nc1cc(Cl)cc(Cl)c1)c1ccc(Br)cc1F	-21	-1	1	-1	x	x
Cc1cccc(NC(=O)c2ccc(F)c(S(=O)(=O)NCc3cccs3)c2)c1	5	-5	0	1	x	x
COc1ccc(NC(=O)CCCCCn2c(SCC(=O)Nc3ccccc3OC)nc3ccsc3c2=O)cc1	5	5	0	-1	x	x
COCCNC(=O)/C(C#N)=C/C=C/c1ccccc1	-14	6	0	6.0*	3	0
CCOC(=O)c1cnc2c(OC)cccc2c1NCC1CCCN1CC (stereo unspecified)	6	-12	0	1	x	x
COc1cc(OC)c(C(=O)OC(C)C(=O)NC(N)=O)cc1OC (stereo unspecified)	-4	6	0	13*	1	3
COc1ccc(-n2nc(C(=O)NCC(=O)Nc3ccc(OC)c(OC)c3)c3ccccc3c2=O)cc1Cl	31	13	0	6.3*	0	3
O=C(Nc1ccccc1)c1ccc(N2C(=O)C3C4C=CC(C4)C3C2=O)cc1 (stereo unspecified)	-52	-1	0	5.0*	1	13
COCc1nnc(NC(=O)C(C)(C)C)s1	-4	-6	0	1	x	x
Cc1ccc(-c2nc(NCc3ccccc3Cl)c3ccccc3n2)cc1	-9	10	0	-1	x	x
Cn1c(=O)c2c(nc3n(CCc4ccccc4)c(-c4ccccc4)cn23)n(C)c1=O	8	-17	0	1	x	x

Screening data deposited in PubChem BioAssay by The Scripps Research Institute Molecular Screening Center.
